hgDAF-12 ag – H. glycines DAF-12 receptor agonists, primary screen, cell-based, luminescence, HEK293, GAL4 fusion, UAS-luciferase | Nuclear hormone receptor DAF-12 (Heterodera glycines), GAL4 fusion | HEK293 GAL4-hgDAF12 UAS-luciferase reporter, agonist luminescence; normalized to butyrate control | activation, % at 6.8 µM | actives 1.8% (n = 370,000);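 active means activation above a cutoff set at the mean of all screened compounds plus 3 SD, cut at about 10% in these data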
hcDAF12 agonist – H. contortus DAF-12 nuclear receptor activators, primary screen, cell-based, luminescence, HEK293, lit1-tk-luc reporter. HEK293 hcDAF-12 lit1-tk-luc reporter; 0% DMSO, 100% Δ7-dafachronic acid. activation, % at 6.8 µM. actives 1.4% (n = 370,000);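 active means activation above the mean of all tested compounds plus 3 SD, cut at about 5.5% in these data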
DAX1 inh-1 – DAX1 (NR0B1) inhibitors on StAR promoter, primary screen, cell-based, luminescence, SF-1 (NR5A1), full-length DAX-1 | HEK293T StAR-luciferase reporter, SF-1/DAX-1 repression relief | inhibition, % at 6.8 µM | actives 1.1% (n = 370,000) | AID 652010, 2013;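 active means inhibition above the mean over all tested compounds plus 3 SD, cut at about 3.6% in these data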;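 further: higher inhibition means more luminescence from relief of DAX-1 repression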
DAX1 inh-2 – DAX1 (NR0B1) inhibitors, primary screen, cell-based, HEK293, Gal4-DAX1, luciferase luminescence; inhibition, % at 6.75 µM; actives 0.99% (n = 340,000); HEK293 Gal4-DAX1 luciferase reporter; AID 504766, 2011;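 active means inhibition above the mean over all tested compounds plus 3 SD, cut at about 4.2% in these data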;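 further: inhibition shows as a rise in luminescence from relieved DAX1 repression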
Target sequence (P51843 207-470 limits assumed): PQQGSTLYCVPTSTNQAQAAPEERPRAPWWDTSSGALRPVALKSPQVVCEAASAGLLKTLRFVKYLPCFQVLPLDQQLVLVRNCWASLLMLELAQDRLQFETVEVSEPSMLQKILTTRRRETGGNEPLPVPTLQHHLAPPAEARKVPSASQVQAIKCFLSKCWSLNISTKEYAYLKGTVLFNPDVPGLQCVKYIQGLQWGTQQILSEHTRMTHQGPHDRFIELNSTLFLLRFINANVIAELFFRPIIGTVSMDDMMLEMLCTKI
ssDAF-12 act – S. stercoralis DAF-12 nuclear receptor activators, primary screen, cell-based, luminescence, HEK293, GRIP1 co-expression, lit1-tk-luc. Nuclear hormone receptor DAF-12 (Strongyloides stercoralis). activation, % at 6.8 µM. HEK293 ssDAF-12/GRIP1 lit1-tk-luc reporter; % of 3 µM dafachronic acid response. AID 652126, 2013. actives 1% (n = 370,000);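 active means activation above the mean over all tested compounds plus 3 SD, cut at about 0.9% in these data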
LXRb hcDAF ctr – LXR agonists, Gal4 luciferase reporter, confirmation, counter-screen for hcDAF-12 agonist project, cell-based, luminescence, HEK293, H. contortus campaign; shares compounds with hcDAF12 agonist; HEK293 Gal4-LXR tk-luc reporter, 24 h; normalized: DMSO 0%, positive control 100%; activation, % at 6.8 µM; 3,400 tested, under 10 active; AID 743027, 2013;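 active means mean percent activation of the reporter above a cutoff set as the average over tested compounds plus their standard deviation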
hcDAF12 conf – H. contortus DAF-12 receptor agonists, confirmation, cell-based, luminescence, HEK293, lit1-tk-luc, triplicate | shares compounds with hcDAF12 agonist | HEK293 hcDAF-12 lit1-tk-luc reporter; % of Δ7-dafachronic acid response | activation, % at 6.8 µM | actives 61% (n = 3,400);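 active means mean activation across triplicate tests above the threshold derived from the earlier primary screen, cut at about 5.5% in these data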
Hits are given with their value; – = inactive; · = no result given. A selection: hits, their analogues and other compounds. The true share with any hit is near 4.1%.

SMILES	hgDAF-12 ag	hcDAF12 agonist	DAX1 inh-1	DAX1 inh-2	ssDAF-12 act	LXRb hcDAF ctr	hcDAF12 conf
Cc1ccc([N+](=O)[O-])c2c1C(N1CCCCC1)C(C)(C)O2 (stereo not given)	–	–	–	–	–	·	·
CC(=O)N1N=C(c2ccc(C)cc2)CC1c1ccco1 (stereo not given)	–	–	–	–	–	·	·
S=C(NCCc1ccccc1)N1CCN(C(=S)NCCc2ccccc2)CC1	–	–	–	–	–	·	·
CCC(C#Cc1ccccc1)NCc1ccc(OC)cc1OC (stereo not given)	–	–	·	·	–	·	·
O=C(O)c1ccc(N/C(=N\S(=O)(=O)c2ccc(Cl)cc2)c2ccccc2)cc1	–	–	–	–	–	·	·
COc1ccccc1Cc1c(C(C)(C)C)nc2ccc(C)cn12	–	6.6	–	·	–	–	–
CC(=O)c1cc(O)c2ccccc2c1O	–	10	–	–	–	–	–
Cc1ccc(S(=O)(=O)N2CCOCC2)cc1C(=O)Nc1nc2ccccc2[nH]1	–	7.9	–	–	–	–	–
FC(F)(F)c1ccccc1C(C#Cc1ccccc1)NCc1ccc2c(c1)OCO2 (stereo not given)	–	–	–	·	–	·	·
Cn1cc(CC(=O)NCc2ccc(F)cc2)c2ccccc21	–	–	–	–	–	·	·
CCCCN(C)C(=O)CSc1nnc(-c2cc(OC)c(OC)c(OC)c2)o1	–	–	–	·	–	·	·
O=C(CCn1cccc1)N1CCc2ccccc21	–	–	–	–	–	·	·
CN(C)/C=N/c1nc2ccc3c(c2s1)CCCC3	10.6	6.7	–	–	–	–	6.4
Cc1ccc(Nc2ncc3c(n2)CC(C)CC3=O)c(C)c1 (stereo not given)	–	7.1	–	–	–	–	–
COC(=O)C1=C(C)N(Cc2ccc(F)cc2)C(=S)NC1c1ccc(Cl)cc1 (stereo not given)	–	–	–	·	–	·	·
COc1ccccc1C(=O)NC(=S)Nc1cccnc1Cl	–	8.1	–	–	1.2	–	19
O=C(Nc1ccc2c(c1)OCCO2)C(=O)NC1CC1	–	6.8	–	–	–	–	–
CCOc1ccc(-n2c(SCC(=O)NN=Cc3ccc(C(=O)O)cc3)nnc2-c2cccnc2)cc1	–	–	–	·	–	·	·
COc1ccc(C(=O)n2nc(C)cc2Nc2ccccc2)cc1	–	8.7	–	–	1.4	–	9.6
C[C@@H]1/C=C/CC(=O)N[C@H](c2ccc3ccccc3c2)[C@H](C)/C=C/CC(=O)N[C@@H]1c1ccc2ccccc2c1	–	8.7	–	·	–	–	–
CCN(CC)C(=O)CC[C@H]1CC[C@]2(CCCN(Cc3nccn3C)C2)O1	–	–	–	·	–	·	·
O=C(CN1CCN(c2nc(-c3ccccc3)cs2)CC1)Nc1ccc(Cl)cc1	–	–	–	·	–	·	·
COc1ccc(C2CCC3(CCC(=O)N3CCO)CC2)cc1 (stereo not given)	–	–	–	·	–	·	·
COC(=O)/C=C(\C)N=Nc1c(O)[nH]c2ccccc12	–	7.3	–	–	–	–	6.8
COc1ccccc1C(=O)N/N=C(\C)CC(=O)Nc1ccccn1	–	7.3	–	–	–	–	6.0
SMILES	hgDAF-12 ag	hcDAF12 agonist	DAX1 inh-1	DAX1 inh-2	ssDAF-12 act	LXRb hcDAF ctr	hcDAF12 conf
Cc1cc(C)c(C(=O)CSc2nnc(N)s2)cc1C	–	–	–	–	–	·	·
CC(=O)Oc1ccc(C(=O)Nc2ccc3c(c2)OCCO3)cc1	11	9.1	–	–	–	–	8.5
Cc1c(O)ccc(/C=N/Nc2ncccc2[N+](=O)[O-])c1O	–	7.5	–	–	1.2	–	6.0
COc1cccc(C2=Nc3cccc4cccc(c34)N2)c1	–	11.4	–	–	–	–	–
c1ccc(N/N=C(\Cc2nc3ccccc3[nH]2)c2ccccc2)cc1	–	–	–	–	–	·	·
COc1cc2cc(C(c3nnnn3C(C)(C)C)N3CCc4ccccc43)c(=O)[nH]c2cc1OC (stereo not given)	–	7.3	–	–	–	–	–
COc1ccccc1C(=O)NNC(=O)c1cccc(O)c1	–	10	–	–	2.6	–	15
Cc1ccc2[nH]c(=O)c(C(c3nnnn3C3CCCC3)N3CCCc4ccccc43)cc2c1 (stereo not given)	–	6.7	–	–	–	–	–
O=C(NC(=S)Nc1ccc(Br)cn1)c1cncc(Br)c1	–	–	–	–	–	·	·
O=C(Nc1ccccc1N1CCCCC1)c1ccc(-c2cccc(Cl)c2)o1	–	7.4	–	–	–	–	–
CSc1ccccc1C(=O)Nc1ccc2c(c1)OCCO2	–	–	–	–	–	·	·
Cc1ccccc1CS(=O)(=O)Cc1ccc(C(=O)Nc2cccc(Cl)c2F)o1	–	–	–	·	–	·	·
O=C(Nc1ccc(F)cc1)C1COc2ccccc2O1 (stereo not given)	–	–	–	–	–	·	·
COCCn1c(C(C)C)nc2oc3ccccc3c(=O)c2c1=O	–	–	–	–	–	·	·
COc1ccc(NC(=O)CSc2nnc3ccc(-c4cccnc4)nn23)cc1OC	–	–	–	–	–	·	·
COc1ccccc1C(=O)NC(=S)Nc1ccccc1N1CCCC1	–	7.1	–	–	–	–	7.6
Clc1ccc(-n2nnc(-c3cccnc3)n2)cc1Cl	–	–	–	–	–	·	·
O=C1c2ccccc2C(=O)N1Cc1ccco1	–	–	–	–	–	·	·
Cc1cc(C)n(CCC(=O)N2CCc3ccccc32)n1	–	6.9	–	–	–	–	–
COC(=O)[C@@]12CCCCC3=C1N(CCC3)C(=O)[C@H]2CC(=O)NCc1cccc(C(F)(F)F)c1	–	–	–	·	–	·	·

High-throughput results (PubChem BioAssay)
